{"source": "PubChem BioAssay (NCI)", "note": "About 83,000 compounds went through this panel and 20% of them were active in at least one assay; those are over-represented in the sample as a whole.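 Each cell line was grown in a 96-well plate and treated with one concentration of compound for 48 hours. Values below 10 were considered active.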 A number with no mark means an inactive call. Calls of active or inactive are those of the source.", "data": [{"tested_on": "KM12 colon", "assay": "NCI-60 one-dose screen, 48 h (100 = growth as untreated, 0 = no growth, -100 = all killed)", "settings": "10 µM unless noted", "values": [{"smiles": "CCC(=O)Nc1cc2c(cc1Cl)-c1ccccc1C2", "growth": "95.2%"}, {"smiles": "FC(F)(F)c1ccc(-c2cnc(-c3nn[nH]n3)nc2NC2CCCCCC2)cc1", "growth": "41.5% [50 µM]"}, {"smiles": "CCn1cnc(C[C@H](NC(=O)[C@H](CCCCNC(=O)Nc2cc(C(F)(F)F)cc(C(F)(F)F)c2)NC(=O)Nc2cc(C(F)(F)F)cc(C(F)(F)F)c2)C(=O)OC)c1", "growth": "-43% [100 µM] (active)"}, {"smiles": "O=c1ncc(-c2ccc(C(F)(F)F)cc2)c(NC2CCCCCC2)[nH]1", "growth": "33.4%"}, {"smiles": "Nc1nc(Nc2ccccc2SSc2ccccc2Nc2nc(N)nc(-c3cccc(Cl)c3)n2)nc(-c2cccc(Cl)c2)n1", "growth": "77%"}, {"smiles": "Cc1ccc2nc3c(n2c1)C(=O)C(=O)c1ccccc1-3", "growth": "-26.6% (active)"}, {"smiles": "O=C1NC(=S)S/C1=C\\c1cc(Br)ccc1O", "growth": "90.6%"}, {"smiles": "O=C1OC2(c3ccccc31)c1ccccc1-c1ccccc12", "growth": "51.6%"}, {"smiles": "Cc1sc2nc(NCCc3cccs3)[nH]c(=O)c2c1C", "growth": "92.6%"}, {"smiles": "COc1cc(/C=N/OC(=O)Nc2ccccc2)cc(OC)c1OC", "growth": "113%"}, {"smiles": "CSc1nc2nc3c(nc2c(=O)n1C)C(=O)c1ccccc1C3=O", "growth": "-64.2% (active)"}, {"smiles": "O=C(CNc1ccc2c(c1)C(=O)c1ccccc1C2=O)Nc1ccc2c(c1)C(=O)c1ccccc1C2=O", "growth": "-91.4% (active)"}, {"smiles": "Nc1ccc2c(c1Br)Cc1ccccc1-2", "growth": "103%"}, {"smiles": "c1ccc2c(-c3nc4ccccc4[nH]3)cccc2c1", "growth": "21.8%"}, {"smiles": "O=C(O)c1ccc2cccnc2c1O", "growth": "15.1%"}]}]}
